Data: the supplement of paper PMC13380429

Test system: Vero E6 infected with SARS-CoV-2
Assay: inhibition of SARS-CoV-2 cytopathic effect; higher = more antiviral protection, active = above 15
Conditions: 48 h

Measured: inhibition of SARS-CoV-2 cytopathic effect

O=C(COc1cccc2c(=O)[nH]ccc12)c1ccccc1
inactive: 1 nM -1.31% | 8.33 nM 1.84% | 100 nM -0.2% | 833.33 nM -0.52% | 10000 nM 0.99%

CCS(=O)(=O)N1CC(CC#N)(n2cc(-c3ncnc4[nH]ccc34)cn2)C1 [baricitinib]
inactive: 1 nM 3.34% | 8.33 nM -0.51% | 100 nM -1.28% | 833.33 nM 0.06% | 10000 nM -2.55%

Cc1cc(N2CCOCC2)ccc1Nc1nc(NC2CCCCC2)c2nc[nH]c2n1
inactive: 1 nM -1.92% | 8.33 nM 1.08% | 100 nM -7.66% | 833.33 nM 3.17% | 10000 nM 0.7%

CC[C@H]1CN2CC[C@H]1C[C@@H]2[C@@H](O)c1ccnc2ccc(OC)cc12 [hydroquinidine]
inactive: 1 nM 2.34% | 8.33 nM 3.2% | 100 nM 0.81% | 833.33 nM 2.84% | 10000 nM 1.57%

CC(=O)OC[C@H]1O[C@@H](n2ccc(=O)[nH]c2=O)[C@H](OC(C)=O)[C@@H]1OC(C)=O [uridine-triacetate]
inactive: 1 nM -1.68% | 8.33 nM 0.37% | 100 nM 0.84% | 833.33 nM -3.59% | 10000 nM -0.59%

CCn1cnc(C(=O)NC)c1C(=O)NC [ethimizol]
inactive: 1 nM -1.81% | 8.33 nM 0.39% | 100 nM -1.18% | 833.33 nM 1.42% | 10000 nM 1.32%

O=S(=O)(O)CCSSCCS(=O)(=O)O [dimesna]
inactive: 1 nM -0.79% | 8.33 nM 0.36% | 100 nM 0.65% | 833.33 nM -1.27% | 10000 nM -1.4%

Clc1ccc(Nc2nnc(Cc3ccncc3)c3ccccc23)cc1 [vatalanib]
inactive: 1 nM 0.19% | 8.33 nM -1.32% | 100 nM 0.29% | 833.33 nM 3.79% | 10000 nM 1.06%

O=C1C(CC[S+]([O-])c2ccccc2)C(=O)N(c2ccccc2)N1c1ccccc1 (stereo not given) [sulfinpyrazone]
inactive: 1 nM 1.22% | 8.33 nM 1.51% | 100 nM -0.06% | 833.33 nM 0.46% | 10000 nM 0.32%

O=C(O[C@H]1C[C@H]2CC[C@@H](C1)[N+]21CCCC1)C(O)(c1ccccc1)c1ccccc1 [trospium]
inactive: 1 nM -1.88% | 8.33 nM 0.55% | 100 nM 1.21% | 833.33 nM -1.72% | 10000 nM -0.69%

COCCN1CCC(C(=O)NO)(S(=O)(=O)c2ccc(Oc3ccc(OC(F)(F)F)cc3)cc2)CC1
inactive: 1 nM 3.42% | 8.33 nM 2.45% | 100 nM 2.99% | 833.33 nM 3.32% | 10000 nM 1.34%

COc1ccc(C(=O)NCc2cccnc2)cc1C(=O)NCc1cccnc1 [picotamide]
inactive: 1 nM -0.44% | 8.33 nM 2.62% | 100 nM 0.96% | 833.33 nM 0.22% | 10000 nM -1.62%

CCCC(=O)Nc1cccc(NC(=O)c2ccccc2Br)c1
inactive: 1 nM 1.03% | 8.33 nM 1.45% | 100 nM 0.94% | 833.33 nM -1.59% | 10000 nM -0.66%

CCCCCCCCCCCCCCCC[N+](C)(C)C [cetrimonium]
inactive: 1 nM 1.02% | 8.33 nM -0.39% | 100 nM 0.2% | 833.33 nM -3.96% | 10000 nM -18.4%

COc1cc(OC)c(/C=C/S(=O)(=O)Cc2ccc(OC)c(OP(=O)(O)O)c2)c(OC)c1 [briciclib]
inactive: 1 nM 1.41% | 8.33 nM 1.56% | 100 nM -1.04% | 833.33 nM -0.82% | 10000 nM -1.99%

NCCCCN(Cc1nc2ccccc2[nH]1)[C@H]1CCCc2cccnc21
inactive: 1 nM -0.42% | 8.33 nM -1.96% | 100 nM 0.37% | 833.33 nM -1.81% | 10000 nM 0.08%

Cc1ccccc1C(C(=O)NC1CCCCC1)N(C(=O)Cn1ccnc1C)c1cccc(F)c1 (stereo not given)
inactive: 1 nM -0.81% | 8.33 nM -1.8% | 100 nM 0.77% | 833.33 nM 1.79% | 10000 nM -0.96%

Cc1ccc(-c2n[nH]c3c2C(c2cccc(O)c2)N(c2ccc(C(=O)O)cc2)C3=O)cc1 (stereo not given)
inactive: 1 nM -0.75% | 8.33 nM -0.46% | 100 nM 3.03% | 833.33 nM 3.6% | 10000 nM 5.17%

Cc1c(C(=O)NN2CCOCC2)nn(-c2ccc(Cl)cc2Cl)c1-c1ccc(I)cc1
inactive: 1 nM 0.53% | 8.33 nM 1.48% | 100 nM 1.24% | 833.33 nM -2.07% | 10000 nM 1.16%
